Results on 40 sequences are retold here after the supplement of paper PMC6555819.

The first assay has as its system PXR:RXRa (NR concentration 270 nM, RXRa partner concentration 90 nM). Nature of the assay: PBM binding z-score (relative to random genomic background probes); higher = stronger binding; sequences stand for … in GC…GCGATTGACAGCGTAGAATGAAGG
The method, boiled down:
(§1)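 On custom Agilent 4×180K arrays, double-stranded probes with 34-nt variable regions carried direct-repeat seeds, single-nucleotide variants, half-site ablations or random human genomic background. Ligand-free nuclear receptor dimers were applied for 1 h, and binding was read with antibodies against each partner (one per run). Binding z-scores come from regression-normalized fluorescence, with the random background probes as reference.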
Sequence TGAATGAGGTTACAAGATCAGGGAACGTTGCAAA returned a PBM binding z-score of 0.754.

On to CCTCGGAGGACAGAAGGACAGAGCTGTCCGCTTT, for which the PBM binding z-score is -0.689.

The sequence ATCCAAAGGTCGTGAGGTGAGTATACAGAAAGGC yielded a PBM binding z-score of 3.64.

Consider CCTTACGGGTGACGAGGTTATAGCACGACGAGCG, for which the PBM binding z-score worked out at 0.931.

Turning to CCGACTGGGGCAAGGTTACGATAACGCACAGCCA, the PBM binding z-score worked out at 0.367.

Take TATACAGGGTGAAAGGCCAGAGTACGAATGTCGA: the PBM binding z-score was determined as 0.643.

For the sequence CAAACTAGATCAAAGGTCAAAGTCGAGCCAACCA, the PBM binding z-score was found to be 5.7.

TCTTGTAGATCAACCAGGTTAAGAAAGCCTGAGT came in with a PBM binding z-score of 0.658.

In turn, TTAATGAGGTTAAAGATCAGGGAACGTGGCGTCG came in with a PBM binding z-score of 2.4.

Turning to ACTCGGCGGACAAAGGTCAGAGCTACGCCAGTGA, the PBM binding z-score came to 3.41.

In the case of TCTATGAGTTGATTAGGGCAACCGAAACAGCGGA, the PBM binding z-score amounted to 0.279.

For ATCTCTAGGTAACGAAGTTCAGTGAATGCCGAAC, the PBM binding z-score stood at 1.14.

Take CTCGAAAGGTCGGTTGAGTTGAGTATACGGATAA: the PBM binding z-score turned out to be 3.89.

In the case of ACTATTAGTTGATTTAGGGCAACCGATACGACGC, the PBM binding z-score is 0.00966.

AGAATGAGGTTATTGAGATCAGGGAATTGCGGTC: the PBM binding z-score was determined as 1.57.

Consider ATCTCTAGGTAAGACTCAGTTCAGTGAAGAACGC, for which the PBM binding z-score came to 1.04.

As for CCTATTAGTTGACCATACGGGCAACCGAAGCTCG, the PBM binding z-score was -0.0836.

TTACCAAGGTGAAAGGTCCTTGATGCACGCCTTG: the PBM binding z-score came to 1.1.

Regarding CCTAGTTGGTCCAGGTCACACACGCTATAGGTAC, the PBM binding z-score came out at 2.34.

As for CCTCGGAGGACAGGAGGTCAGAGCTGTCCGCTTT, the PBM binding z-score turned out to be 1.81.

Consider GTACCAAGGTGAATAGATCGTTGATGAGTAGGCG, for which the PBM binding z-score is -0.0465.

Consider CCTACTGGGCCACGAAAGGTCGTTGATTCAGTGA, for which the PBM binding z-score amounted to 2.77.

CAAACTGGGTCACCGGAAGGTCAAAGTCCGCATG came in with a PBM binding z-score of 5.57.

For TCTCGGAGGACACGCAGGTCAGAGCTTTCCAGAG, the PBM binding z-score was determined as 1.1.

CCGAGTAGGTTATCGGGCATTCAGGCAACGGTGA: the PBM binding z-score is -0.121.

In turn, TCTTGTAGGTCAACAGGAGGTTAAGAAAGATCGA came in with a PBM binding z-score of 3.9.

As for TGAATTAGGTTAAAGATCAGGGAACGTGGCGTCG, the PBM binding z-score came out at 0.403.

On to ATTCAAAGTTCATCTAGGTAACGTAAGATATGCT, for which the PBM binding z-score amounted to 4.96.

For TAGCCTAGGTGATGCGGGCCAGTATAGTGTCGGC, the PBM binding z-score is -0.852.

For the sequence TAGCCTAGGTCCTGGGCCAGTATACCACGCGAAC, the PBM binding z-score was -0.91.

For CCTATTAGTTGACCATAAGGGCAAGCGAAGCTCG, the PBM binding z-score worked out at 0.536.

Sequence GGAACGCGGGCAAGTTGATAGCAGAGTTTGATGG registered a PBM binding z-score of -0.588.

The sequence TCATATAGGTAATACAGGTGAATGTCGGCATCTA returned a PBM binding z-score of 0.727.

As for ATCGAAAGGTCGACGAGGTGAGTTTACACCGTTT, the PBM binding z-score turned out to be 3.35.

ATATGTAGGTTATCGGGTCATTCAGTTTGCGCAT showed a PBM binding z-score of 3.75.

In the case of ACAGACAGGTGAGTGAAGGTAACGCAGCTGGACG, the PBM binding z-score is -0.245.

Turning to CGTCCAAGGTCAGCAGATCAGTGAAAGCGACGTG, the PBM binding z-score was determined as 2.49.

In the case of AGAATGAGGTTACCAAAGATCCGGGAAACGCTTG, the PBM binding z-score worked out at 0.78.

As to AGAACGAGGGCAATGAGTTGCTAGCACGGGTGGC, the PBM binding z-score came to 0.451.

For the sequence CAAACTAGGTCAAAGGTAAAAGTCGAGCCAACCA, the PBM binding z-score came out at 3.48.

Another assay concerns PXR homodimer (NR concentration 270 nM). The assay is described as above. The method, boiled down: as §1
TGAATGAGGTTACAAGATCAGGGAACGTTGCAAA yielded a PBM binding z-score of -0.231.

As to CCTCGGAGGACAGAAGGACAGAGCTGTCCGCTTT, the PBM binding z-score was -0.621.

For the sequence ATCCAAAGGTCGTGAGGTGAGTATACAGAAAGGC, the PBM binding z-score came to 0.629.

The sequence CCTTACGGGTGACGAGGTTATAGCACGACGAGCG had a PBM binding z-score of -0.0569.

On to CCGACTGGGGCAAGGTTACGATAACGCACAGCCA, for which the PBM binding z-score was -0.626.

As to TATACAGGGTGAAAGGCCAGAGTACGAATGTCGA, the PBM binding z-score was 0.178.

In turn, CAAACTAGATCAAAGGTCAAAGTCGAGCCAACCA yielded a PBM binding z-score of 1.84.

For TCTTGTAGATCAACCAGGTTAAGAAAGCCTGAGT, the PBM binding z-score was determined as 0.148.

In turn, TTAATGAGGTTAAAGATCAGGGAACGTGGCGTCG registered a PBM binding z-score of 0.342.

As for ACTCGGCGGACAAAGGTCAGAGCTACGCCAGTGA, the PBM binding z-score came out at 0.0332.

Consider TCTATGAGTTGATTAGGGCAACCGAAACAGCGGA, for which the PBM binding z-score was -0.195.

Turning to ATCTCTAGGTAACGAAGTTCAGTGAATGCCGAAC, the PBM binding z-score is 0.916.

In turn, CTCGAAAGGTCGGTTGAGTTGAGTATACGGATAA displayed a PBM binding z-score of 0.374.

Turning to ACTATTAGTTGATTTAGGGCAACCGATACGACGC, the PBM binding z-score is 0.993.

On to AGAATGAGGTTATTGAGATCAGGGAATTGCGGTC, for which the PBM binding z-score is 0.864.

Regarding ATCTCTAGGTAAGACTCAGTTCAGTGAAGAACGC, the PBM binding z-score came to 1.31.

The sequence CCTATTAGTTGACCATACGGGCAACCGAAGCTCG had a PBM binding z-score of 0.786.

With TTACCAAGGTGAAAGGTCCTTGATGCACGCCTTG, the PBM binding z-score was -0.666.

CCTAGTTGGTCCAGGTCACACACGCTATAGGTAC registered a PBM binding z-score of 1.6.

Take CCTCGGAGGACAGGAGGTCAGAGCTGTCCGCTTT: the PBM binding z-score is -0.0765.

Consider GTACCAAGGTGAATAGATCGTTGATGAGTAGGCG, for which the PBM binding z-score is -0.049.

In turn, CCTACTGGGCCACGAAAGGTCGTTGATTCAGTGA had a PBM binding z-score of 0.256.

The sequence CAAACTGGGTCACCGGAAGGTCAAAGTCCGCATG registered a PBM binding z-score of 1.27.

With TCTCGGAGGACACGCAGGTCAGAGCTTTCCAGAG, the PBM binding z-score came out at 0.213.

As to CCGAGTAGGTTATCGGGCATTCAGGCAACGGTGA, the PBM binding z-score was -0.43.

With TCTTGTAGGTCAACAGGAGGTTAAGAAAGATCGA, the PBM binding z-score was -0.245.

Sequence TGAATTAGGTTAAAGATCAGGGAACGTGGCGTCG came in with a PBM binding z-score of 0.276.

As for ATTCAAAGTTCATCTAGGTAACGTAAGATATGCT, the PBM binding z-score was 7.34.

As to TAGCCTAGGTGATGCGGGCCAGTATAGTGTCGGC, the PBM binding z-score is -0.76.

In the case of TAGCCTAGGTCCTGGGCCAGTATACCACGCGAAC, the PBM binding z-score is -0.893.

The sequence CCTATTAGTTGACCATAAGGGCAAGCGAAGCTCG returned a PBM binding z-score of 0.56.

GGAACGCGGGCAAGTTGATAGCAGAGTTTGATGG: the PBM binding z-score is -0.209.

As for TCATATAGGTAATACAGGTGAATGTCGGCATCTA, the PBM binding z-score turned out to be 0.579.

On to ATCGAAAGGTCGACGAGGTGAGTTTACACCGTTT, for which the PBM binding z-score was 0.675.

Turning to ATATGTAGGTTATCGGGTCATTCAGTTTGCGCAT, the PBM binding z-score amounted to 7.33.

The sequence ACAGACAGGTGAGTGAAGGTAACGCAGCTGGACG had a PBM binding z-score of -0.327.

CGTCCAAGGTCAGCAGATCAGTGAAAGCGACGTG displayed a PBM binding z-score of 0.4.

AGAATGAGGTTACCAAAGATCCGGGAAACGCTTG: the PBM binding z-score is -0.0527.

The sequence AGAACGAGGGCAATGAGTTGCTAGCACGGGTGGC had a PBM binding z-score of 0.523.

CAAACTAGGTCAAAGGTAAAAGTCGAGCCAACCA gave a PBM binding z-score of -0.123.
